# POLB inh: blocks human DNA polymerase beta activity. P06746. Pol beta primer extension/strand displacement, fluorescence kinetic. Potency, µM (doses to about 114 µM), for inactives: at the top dose activity change, negative = inhibition, actives largely listed as inhibitors. 1.3% of 340,000 active. AID 485314; also: potency is read from the fitted curve at half-maximal effect; % is scaled to controls: 0 for no effect and ±100 for the full control effect
#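 Homogeneous kinetic assay of primer extension and strand displacement by 10 nM Pol beta, preincubated 15 min at room temperature with compound before 50 nM substrate (final) was added. Read at 0 and 10 min; four-parameter Hill fit.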
# POLI inh: inhibitors of human DNA polymerase iota; 1% of 390,000 active; Potency, µM (titrated, usually from 115 µM), without a hit: top-dose activity, negative = inhibition, hits mostly inhibitors; Pol iota fluorescent replication assay, 10 min; also: potency is read from the fitted curve at half-maximal effect
#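 Fluorescent replication assay read twice, at 0 min and 10 min after adding 50 nM (final) substrate. Enzyme (10 nM) and compounds were first incubated 15 min at room temperature; enzyme-free buffer wells were negative controls.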
# PI5P4Ka inh: inhibitors of human PI5P4K alpha. P48426. PI5P4Kalpha enzyme, ADP-Glo luminescence, 60 min; stronger effect = lower value. max response, %. 1.2% of 330,000 active; active = max response of -50% or lower; inconclusive = between -30% and -50%; inactive = -30% or higher; also: value at the top dose of about 77 µM; % is scaled to controls: 0 for no effect and ±100 for the full control effect
#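 Controls without substrate or without enzyme flank wells where PI5P4Kalpha converts substrate using 5 microM ATP (final). Incubation lasts 60 minutes at room temperature; ADP formed is read by ADP-Glo luminescence.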
# Pol kappa inh: DNA polymerase kappa (human) inhibition; Q9UBT6; purified Pol kappa, fluorescent DNA synthesis assay, 10 min; Potency, µM (doses to about 107 µM), inactives show at the highest dose activity, negative = inhibition, actives largely listed as inhibitors; 0.53% of 400,000 active; also: potency is read from the fitted curve at half-maximal effect; % is scaled to controls: 0 for no effect and ±100 for the full control effect
#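 Inhibition of 10 nM Pol kappa is measured by a fluorescent read-out at 0 and 10 min following addition of 50 nM substrate (final), with a 15-min room-temperature compound preincubation.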
# Pol eta inh: blocks human DNA polymerase eta activity. Q9Y253. recombinant Pol eta, fluorescent DNA replication assay. Potency, µM (highest dose often 114 µM), without a hit: top-dose activity change, negative = inhibition, hits mostly inhibitors. 1.2% of 390,000 active; also: potency is read from the fitted curve at half-maximal effect; % is scaled to controls: 0 for no effect and ±100 for the full control effect
#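 Pol eta at 10 nM preincubated with compounds 15 min at room temperature; reaction started with fluorescent substrate (50 nM final) and read kinetically at 0 and 10 min.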
# FEN1 inh-1: human FEN1 inhibition; P39748; Recombinant FEN1 flap cleavage, fluorescence, 15 min; Potency, µM (top dose mostly 114 µM), inactives show top-dose activity change, negative = inhibition, usual class: inhibitors; 0.35% of 390,000 active; AID 588795; also: potency is read from the fitted curve at half-maximal effect; % is scaled to controls: 0 for no effect and ±100 for the full control effect; nearly all actives have a fitted effect of over 65% in size
# Target sequence (P39748 whole entry, looked up): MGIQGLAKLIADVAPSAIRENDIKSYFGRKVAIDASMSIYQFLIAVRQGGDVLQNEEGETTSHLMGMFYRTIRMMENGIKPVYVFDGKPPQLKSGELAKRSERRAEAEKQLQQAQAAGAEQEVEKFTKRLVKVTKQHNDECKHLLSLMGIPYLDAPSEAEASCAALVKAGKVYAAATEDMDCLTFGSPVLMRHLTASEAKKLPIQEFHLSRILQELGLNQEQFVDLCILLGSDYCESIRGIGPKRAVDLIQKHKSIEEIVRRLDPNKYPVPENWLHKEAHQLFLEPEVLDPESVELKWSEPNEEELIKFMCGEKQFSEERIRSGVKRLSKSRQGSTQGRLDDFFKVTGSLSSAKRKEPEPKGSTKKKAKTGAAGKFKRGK
#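 Recombinant FEN1 (10 nM) was preincubated with pin-transferred compounds for 15 min at room temperature, then flap DNA substrate (50 nM final) was added. Plates were read at 0 and 15 min, and normalized concentration–response data were fitted to a four-parameter Hill equation.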
# FEN1 inh-2: FEN1 inhibition, cherry-pick retest; shares compounds with FEN1 inh-1; FEN1 flap cleavage, TAMRA/BHQ2 fluorogenic DNA substrate; Potency, µM, usual class: inhibitors; 79% of 880 active; AID 720498; also: potency is read from the fitted curve at half-maximal effect; nearly all actives have a fitted effect of over 60% in size
# Starred values were filed as active, the others as inactive; ? = inconclusive; · = no result given; [ ] = dose if it differs, or a comment. Rows were chosen to be rich in hits. Some 2.8% of all compounds tested hit in one or more screens of this group. Unless noted, calls follow the shape of the dose curve; as a rule, active = well fitted curve in the direction sought with a large enough effect; inconclusive = small, poorly fitted or top-dose-only effect, or another doubt; inactive = no such curve, though single readings can be large; an effect the other way counts as inactive or inconclusive.
SMILES,POLB inh,POLI inh,PI5P4Ka inh,Pol kappa inh,Pol eta inh,FEN1 inh-1,FEN1 inh-2
COc1ccc(NC(=O)c2cc3c(-c4ccc(OC)c(OC)c4)nn(C)c3s2)cc1OC,28µM*,?,0,?,?,11µM*,11*
CC1CCc2sc(NC(=O)C3CC(Cl)=CCC3C(=O)O)c(C#N)c2C1 (stereo unspecified),17%,17%,-2,-16%,-16%,-10%,·
Cc1ccc(CSC2=Nc3ccccc3C3=NC(CCC(=O)NCc4ccco4)C(=O)N23)cc1 (stereo unspecified),1%,27%,-10,-10%,7%,-8%,·
CN1CCc2c(sc(/N=C/c3c[nH]c4ccccc34)c2C(N)=O)C1,-26%,60%,2,-19%,4%,?,76*
CCN(CC)C(=O)Cn1cc(S(=O)(=O)CC(=O)NCc2ccc(F)cc2)c2ccccc21,?,7%,2,-13%,-8%,6%,·
O=c1[nH]c(/C=C\c2cccnc2)c([N+](=O)[O-])c(=O)[nH]1,-8%,22%,?,-2%,-5%,10%,·
O=C1NN(c2ccccc2)C(=O)/C1=C\c1ccc2c(c1)OCO2,4%,110%,2,-3%,2%,0%,·
Cc1[nH]c2ccccc2c1C(=O)C(C)OC(=O)c1ccc([N+](=O)[O-])o1 (stereo unspecified),-24%,6%,3,-15%,-26%,?,19*
Cc1cc2nc(N=C(N)N)nc(C)c2cc1C,-2%,-25%,-3,5%,-1%,18µM*,67*
NC(=O)c1c(N)sc2c1CCCC2,13%,100%,-7,-20%,-10%,-14%,·
O=C(OCc1nnc(-c2ccccc2)o1)c1ccc([N+](=O)[O-])s1,·,?,1,-33%,56µM*,?,4.8*
Cn1cncc1CNc1ncnc2ccc(-c3ccc4c(c3)OCO4)cc12,·,·,·,·,·,·,?
COc1ccc(C(=O)Nc2ccc3cn[nH]c3c2)c(OC)c1,0%,49%,3,-11%,-6%,2%,·
Cc1ccc(S(=O)(=O)N(CC(=O)Nc2ccc3c(c2)OCO3)c2ccc(C)c(Cl)c2)cc1,26%,0%,·,-6%,-24%,?,·
CN(C)C(=S)Oc1ccccc1C1(C)OCCO1,·,·,8,·,-2%,·,·
Cc1cccc(NC(=O)CSC2=Nc3ccccc3C3=NC(CCC(=O)NCc4ccco4)C(=O)N23)c1 (stereo unspecified),7%,-3%,·,-19%,-12%,7%,·
Cc1cc(C(=O)COC(=O)c2ccc(NC(=O)CC#N)cc2)c(C)n1CCc1ccc(F)cc1,·,-14%,?,-21%,-27%,-19%,·
CN(C)CCNc1ccc(CO)c2sc3ccc(O)cc3c(=O)c12,·,79µM*,7,?,?,22µM*,17*
CC[n+]1c(/C=C/C=C/N(C(C)=O)c2ccccc2)sc2cc(OC)ccc21,16µM*,?,-54*,35µM*,?,50µM*,43*
O=C(CCn1c(=O)oc2ccccc21)NCc1ccc2c(c1)OCO2,-2%,2%,-4,6%,-9%,10%,·
Oc1ccc(Nc2ccc3ccccc3c2)cc1,·,?,?,-32%,-14%,-3%,·
Cc1c(Cl)cccc1N=Cc1ccc([N+](=O)[O-])s1,?,35µM*,·,-17%,89µM*,14µM*,13*
Cn1c(=O)c(C(=O)Nc2ncccc2O)c(O)c2ccccc21,31%,-2%,·,-21%,-2%,50µM*,60*
Cc1cccc2cc(/C=N/NC(=O)c3ccncc3)c(Cl)nc12,-8%,-1%,-1,-1%,22%,-6%,·
C/C(CC(=O)Nc1cccc(Br)c1)=N\NC(=O)c1ccc(O)cc1O,-27%,?,-11,-27%,-10%,6%,·
SMILES,POLB inh,POLI inh,PI5P4Ka inh,Pol kappa inh,Pol eta inh,FEN1 inh-1,FEN1 inh-2
O=C(Nc1ccc(N2CCOCC2)cc1N1CCOCC1)c1cccc([N+](=O)[O-])c1,30%,21%,-2,-7%,-9%,-2%,·
CC/C(C)=N/Nc1nc2c(c(=O)[nH]c(=O)n2C)n1CCc1ccccc1,-17%,59%,?,-6%,-7%,-10%,·
O=C(CSc1nnc(-c2ccc(O)cc2)o1)NNC(=O)c1ccncc1,42%,12%,-12,4%,-2%,-2%,·
CCC(Sc1nc2ccsc2c(=O)n1Cc1ccc(C(=O)O)cc1)C(=O)Nc1ccc(C)c(Cl)c1 (stereo unspecified),?,?,-1,-30%,79µM*,?,?
COc1ccc(/C=N/Nc2cc(C)nc3ccc(Br)cc23)cc1,-4%,-29%,?,-21%,-15%,?,?
O=C(NCCCN1CCCC1)c1cc2c(Cl)nc3ccccc3c2s1,27%,-10%,4,-6%,7%,40µM*,38*
CCOC(=O)/C(=N/Nc1ccccc1)Sc1nnc(CCc2ccccc2)n1-c1ccccc1,20%,52%,-22,-6%,-4%,-1%,·
CC(=O)Nc1sc2c(c1-c1cc3ccccc3o1)CCNC2,·,·,·,·,·,·,34*
CCCN(CCC)CCCNC(=O)c1cc2c(-c3ccc(Cl)cc3)nn(C)c2s1,20µM*,-1%,·,-10%,-7%,?,?
O=C(COC(=O)c1ccc([N+](=O)[O-])o1)Nc1ccc2c(c1)OCO2,·,60%,-22,-20%,?,?,19*
c1ccc2c(c1)-c1cccc3cncc-2c13,·,39%,2,-4%,-11%,?,?
CCCCC(=O)NC1CC(=O)N(c2ccc3c(c2)OCCO3)C1 (stereo unspecified),6%,5%,·,-9%[60.1 µM],-5%,13%,·
CCOc1cc(N2CCOCC2)c(OCC)cc1NC(=O)COC(=O)c1cc(C)oc1C,14%,-1%,0,-5%,-1%,0%,·
Cc1ccsc1/C=N/NC(=O)C(N)=O,26%,14%,-4,10%,-3%,16µM*,?
O=C(NCc1ccccc1F)C(=O)NCC(c1ccco1)S(=O)(=O)c1cccs1 (stereo unspecified),-1%,22%,·,-7%[60.1 µM],-16%,-6%,·
COc1ccc(N)c2c1C(=O)c1ccccc1C2=O,?,?,1,?,-20%,?,76*
CC1CCCCCCC1OC(=O)c1ccccc1C(=O)O (stereo unspecified),·,18%,4,-1%,-15%,-4%,·
CCOc1cc(N2CCOCC2)c(OCC)cc1NC(=O)c1cc(S(=O)(=O)N2CCOCC2)ccc1Cl,·,15%,6,-4%,-11%,-10%,·
